{"source": "PubChem BioAssay (NCI)", "note": "Compounds without any hit were thinned out: in the full panel of roughly 83,000, 20% have a hit.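 Results are percent growth after 48 hours of single-concentration exposure. 100 means growth as in untreated cells, lower positive values show inhibition; negative values down to -100 show cell death.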 Calls of active or inactive are those of the source. Rule for the calls: active = growth percent below 10; inactive = the rest."}
{"system": "SF-295 CNS", "assay": "NCI-60 one-dose screen, 48 h (100 = growth as untreated, 0 = no growth, -100 = all killed)", "details": "10 µM"}
{"compound": "COc1ccc2oc(=O)cc(C(c3ccc[nH]3)c3ccc[nH]3)c2c1", "growth": "6.39% (active)"}
{"compound": "CCCN(CCC)CCCNC(=O)c1cc2c(-c3ccc(OC)c(OC)c3)nn(C)c2s1", "growth": "35% (inactive)"}
{"compound": "N#Cc1c(-c2ccccc2)nc(SCC(=O)N2CCOCC2)[nH]c1=O", "growth": "97.1% (inactive)"}
{"compound": "COc1ccc(NC(=O)c2sc3nc4c(cc3c2N)C(O)CCC4)cc1", "note": "(stereo unspecified)", "growth": "82.4% (inactive)"}
{"compound": "COc1cccc2c1O/C(=C\\c1ccc([N+](=O)[O-])s1)C2=O", "growth": "97.2% (inactive)"}
{"compound": "N#Cc1cnc2ccc(NCc3cnc[nH]3)cc2c1Nc1ccc(F)c(Cl)c1", "growth": "94.4% (inactive)"}
{"compound": "O=C1/C(=C/c2ccc(O)cc2)Oc2ccc(Cl)cc21", "growth": "89.9% (inactive)"}
{"compound": "Cc1ccc([P+](Cc2ccccc2)(c2ccccc2)c2ccccc2)cc1", "growth": "-6.8% (active)"}
{"compound": "CCOC(=O)c1c(C)n(-c2ccc(Cl)cc2)c2ccc(OC(=O)/C=C/c3ccccc3)cc12", "growth": "79.4% (inactive)"}
{"compound": "O=C(O)CCCN1C(=O)NC2(C1=O)c1ccccc1-c1ccccc12", "growth": "95.2% (inactive)"}
{"compound": "Cc1cc(C)c2nc(C)c(C)[n+]([O-])c2c1", "growth": "101% (inactive)"}
{"compound": "CCOC(=O)c1sc(Nc2ncccn2)nc1-c1ccccn1", "growth": "84.2% (inactive)"}
{"compound": "COc1ccc(-c2[nH]ncc2/C=C/c2cc(C(F)(F)F)[nH]c(=O)n2)cc1", "growth": "94.7% (inactive)"}
{"compound": "COc1ccc(-c2nc(-c3nc4ccc(C)cc4[nH]3)c3ccccn23)cc1", "growth": "8.6% (active)"}
{"compound": "CC(Oc1ccc(Cl)cc1)c1ccccc1", "note": "(stereo unspecified)", "growth": "96% (inactive)"}
{"compound": "CCCCCCCCCCN=C(c1ccc(N(C)C)cc1)c1ccc(N(C)C)cc1", "growth": "14% (inactive)"}
{"compound": "c1ccc(COCC[P+](c2ccccc2)(c2ccccc2)c2ccccc2)cc1", "growth": "-46% (active)"}
{"compound": "COCCOC(=O)NC(=O)Nc1ccc(/C(=N/O)c2ccc(Cl)cc2)cc1", "growth": "-8.84% (active)"}
{"compound": "O=C(O)c1ccc(CNc2ccc(C(=O)CCl)cc2)cc1", "growth": "86.1% (inactive)"}
{"compound": "CC(C)C[C@H](NC(=O)CCn1ccc2ccccc2c1=O)B(O)O", "growth": "41% (inactive)"}
{"compound": "COc1cc(CSc2nc3ccc(Cl)cc3c(=O)n2Cc2ccccc2)cc(OC)c1OC", "growth": "28.9% (inactive)"}
{"compound": "c1ccc(CNc2nc(Nc3ccc(-c4nc5ccccc5[nH]4)cc3)c3cn[nH]c3n2)cc1", "growth": "-44.5% (active)"}
{"compound": "CCCCCCCCCCCC(=O)NCCCN(C)C", "growth": "95.6% (inactive)"}
{"compound": "CCCc1c(C)nc2scc(-c3ccc(Cl)cc3)n2c1=O", "growth": "105% (inactive)"}
{"compound": "COc1ccc(/C=C2\\SC(=S)N(CCCN3CCOCC3)C2=O)c(OC)c1", "growth": "107% (inactive)"}
{"compound": "CCCCN(CCCC)c1ccc(C(=NC(C)CCCN(CC)CC)c2ccc(N(C)C)cc2)cc1", "note": "(stereo unspecified)", "growth": "-72% (active)"}
{"compound": "CCN(CC)CCOC(=O)c1ccc(N=Nc2ccc(O)c(OC)c2)cc1", "growth": "101% (inactive)"}
{"compound": "CCc1ccc(-c2nnc(COc3ccc(-c4nc5ccc(C)cc5[nH]4)cc3OC)o2)cc1", "growth": "20% (inactive)"}
{"compound": "COc1cc(-c2nc3ccc(C)cc3[nH]2)ccc1OCc1nnc(-c2ccc(CC(C)C)cc2)o1", "growth": "96.3% (inactive)"}
{"compound": "O=C(Nc1cccc(F)c1)Nc1cccc(Cl)c1", "growth": "92.7% (inactive)"}
{"compound": "CCCCOCCOCCOCc1cc2c(cc1Br)OCO2", "growth": "100% (inactive)"}
{"compound": "CC(C)(C)c1ccc(OCCCCCCN2CCNCC2)cc1", "growth": "57.7% (inactive)"}
{"compound": "O/N=C1\\CCC2CCCCC2C1", "note": "(stereo unspecified)", "growth": "93.6% (inactive)"}
{"compound": "O=c1cc(CSc2nnc(-c3ccccc3)n2-c2ccc(F)cc2)c2ccc3ccccc3c2o1", "growth": "95.9% (inactive)"}
{"compound": "CC(C)C[C@H](NC(=O)Cn1ccc2ccccc2c1=O)B(O)O", "growth": "69.5% (inactive)"}
{"compound": "COc1ccc(-c2nc(-c3nc4ccc(OC)cc4[nH]3)c3ccccn23)cc1", "growth": "52% (inactive)"}
{"compound": "CCn1nc(-c2ccccn2)c2cccnc2c1=S", "growth": "78.1% (inactive)"}
{"compound": "CNC(=O)c1cc(Oc2ccc(NC(=O)Nc3ccc(Cl)c(OC(C)C)c3)c(F)c2)ccn1", "growth": "33.3% (inactive)"}
{"system": "SF-539 CNS", "assay": "NCI-60 one-dose screen, 48 h (100 = growth as untreated, 0 = no growth, -100 = all killed)", "details": "10 µM"}
{"compound": "COc1ccc2oc(=O)cc(C(c3ccc[nH]3)c3ccc[nH]3)c2c1", "growth": "1.28% (active)"}
{"compound": "CCCN(CCC)CCCNC(=O)c1cc2c(-c3ccc(OC)c(OC)c3)nn(C)c2s1", "growth": "10.9% (inactive)"}
{"compound": "N#Cc1c(-c2ccccc2)nc(SCC(=O)N2CCOCC2)[nH]c1=O", "growth": "97.1% (inactive)"}
{"compound": "COc1ccc(NC(=O)c2sc3nc4c(cc3c2N)C(O)CCC4)cc1", "note": "(stereo unspecified)", "growth": "111% (inactive)"}
{"compound": "COc1cccc2c1O/C(=C\\c1ccc([N+](=O)[O-])s1)C2=O", "growth": "55.7% (inactive)"}
{"compound": "N#Cc1cnc2ccc(NCc3cnc[nH]3)cc2c1Nc1ccc(F)c(Cl)c1", "growth": "92.1% (inactive)"}
{"compound": "O=C1/C(=C/c2ccc(O)cc2)Oc2ccc(Cl)cc21", "growth": "66.7% (inactive)"}
{"compound": "Cc1ccc([P+](Cc2ccccc2)(c2ccccc2)c2ccccc2)cc1", "growth": "23% (inactive)"}
{"compound": "CCOC(=O)c1c(C)n(-c2ccc(Cl)cc2)c2ccc(OC(=O)/C=C/c3ccccc3)cc12", "growth": "92.7% (inactive)"}
{"compound": "O=C(O)CCCN1C(=O)NC2(C1=O)c1ccccc1-c1ccccc12", "growth": "99.7% (inactive)"}
{"compound": "Cc1cc(C)c2nc(C)c(C)[n+]([O-])c2c1", "growth": "97.2% (inactive)"}
{"compound": "CCOC(=O)c1sc(Nc2ncccn2)nc1-c1ccccn1", "growth": "99.3% (inactive)"}
{"compound": "COc1ccc(-c2[nH]ncc2/C=C/c2cc(C(F)(F)F)[nH]c(=O)n2)cc1", "growth": "86.7% (inactive)"}
{"compound": "COc1ccc(-c2nc(-c3nc4ccc(C)cc4[nH]3)c3ccccn23)cc1", "growth": "82.4% (inactive)"}
{"compound": "CC(Oc1ccc(Cl)cc1)c1ccccc1", "note": "(stereo unspecified)", "growth": "102% (inactive)"}
{"compound": "CCCCCCCCCCN=C(c1ccc(N(C)C)cc1)c1ccc(N(C)C)cc1", "growth": "10.9% (inactive)"}
{"compound": "c1ccc(COCC[P+](c2ccccc2)(c2ccccc2)c2ccccc2)cc1", "growth": "18.5% (inactive)"}
{"compound": "COCCOC(=O)NC(=O)Nc1ccc(/C(=N/O)c2ccc(Cl)cc2)cc1", "growth": "1.64% (active)"}
{"compound": "O=C(O)c1ccc(CNc2ccc(C(=O)CCl)cc2)cc1", "growth": "102% (inactive)"}
{"compound": "CC(C)C[C@H](NC(=O)CCn1ccc2ccccc2c1=O)B(O)O", "growth": "-11.4% (active)"}
{"compound": "COc1cc(CSc2nc3ccc(Cl)cc3c(=O)n2Cc2ccccc2)cc(OC)c1OC", "growth": "5.82% (active)"}
{"compound": "c1ccc(CNc2nc(Nc3ccc(-c4nc5ccccc5[nH]4)cc3)c3cn[nH]c3n2)cc1", "growth": "1.69% (active)"}
{"compound": "CCCCCCCCCCCC(=O)NCCCN(C)C", "growth": "86.6% (inactive)"}
{"compound": "CCCc1c(C)nc2scc(-c3ccc(Cl)cc3)n2c1=O", "growth": "101% (inactive)"}
{"compound": "COc1ccc(/C=C2\\SC(=S)N(CCCN3CCOCC3)C2=O)c(OC)c1", "growth": "104% (inactive)"}
{"compound": "CCCCN(CCCC)c1ccc(C(=NC(C)CCCN(CC)CC)c2ccc(N(C)C)cc2)cc1", "note": "(stereo unspecified)", "growth": "-73.2% (active)"}
{"compound": "CCN(CC)CCOC(=O)c1ccc(N=Nc2ccc(O)c(OC)c2)cc1", "growth": "96.4% (inactive)"}
{"compound": "CCc1ccc(-c2nnc(COc3ccc(-c4nc5ccc(C)cc5[nH]4)cc3OC)o2)cc1", "growth": "-28.2% (active)"}
{"compound": "COc1cc(-c2nc3ccc(C)cc3[nH]2)ccc1OCc1nnc(-c2ccc(CC(C)C)cc2)o1", "growth": "91.7% (inactive)"}
{"compound": "O=C(Nc1cccc(F)c1)Nc1cccc(Cl)c1", "growth": "105% (inactive)"}
{"compound": "CCCCOCCOCCOCc1cc2c(cc1Br)OCO2", "growth": "92.5% (inactive)"}
{"compound": "CC(C)(C)c1ccc(OCCCCCCN2CCNCC2)cc1", "growth": "68.9% (inactive)"}
{"compound": "O/N=C1\\CCC2CCCCC2C1", "note": "(stereo unspecified)", "growth": "88.8% (inactive)"}
{"compound": "O=c1cc(CSc2nnc(-c3ccccc3)n2-c2ccc(F)cc2)c2ccc3ccccc3c2o1", "growth": "98.7% (inactive)"}
{"compound": "CC(C)C[C@H](NC(=O)Cn1ccc2ccccc2c1=O)B(O)O", "growth": "15.9% (inactive)"}
{"compound": "COc1ccc(-c2nc(-c3nc4ccc(OC)cc4[nH]3)c3ccccn23)cc1", "growth": "90.2% (inactive)"}
{"compound": "CCn1nc(-c2ccccn2)c2cccnc2c1=S", "growth": "89.1% (inactive)"}
{"compound": "CNC(=O)c1cc(Oc2ccc(NC(=O)Nc3ccc(Cl)c(OC(C)C)c3)c(F)c2)ccn1", "growth": "66.9% (inactive)"}
